52 molecules from ChEMBL document CHEMBL4513216, “Probing the Open Global Health Chemical Diversity Library for Multistage-Active Starting Points for Next-Generation Antimalarials” (ACS Infect Dis, 2020) can be followed below.

The campaign covered roughly 69,000 compounds. About 8,600 (12%) showed an effect of 50% or more. Shown is part of a subset that was picked to be rich in strong results.

The test has as its system Plasmodium berghei. The experiment in a line: Screen against P. berghei liver stage (PbLuc), transformed with Luciferase, at 10uM. Particulars: tested at 10 uM. Type of test: functional, HepG2.
`CC(C)CC(=O)N1Cc2ccccc2CC1C(=O)Nc1nccs1` (configuration not stated): the INHIBITION is reported as 31.6%.
Regarding `CCS(=O)(=O)N1CC[C@H]2OCC[C@@]2(c2nnc(C)o2)C1`, the INHIBITION was 34.6%.
As for `O=C(CCc1ccccc1)NC1CCC2(CCC(=O)N2)CC1` (configuration not stated), the figure is 2.58%; as for `CC(C)(C)c1ncc(C(=O)NCCSc2ccccn2)c(O)n1`, 69.1%.
Then `CC(C(N)=O)N(C)CCCc1cc(-c2ccc(F)cc2)n(C)n1` (configuration not stated), with -52.5%; and `Cc1nnc2n1CCN(c1nn3cc(C(C)(C)C)nc3s1)C2`, with -1.15%.
For the molecule `CC[C@@H]1N(Cc2ccsc2)CCC[C@]12CCC(=O)N2CCOC`, the INHIBITION worked out at 52.4%.
For the molecule `CC(NC(=O)c1cccs1)C(=O)NS(=O)(=O)c1ccc(C#N)cc1` (configuration not stated), the INHIBITION is reported as 42.1%.
As for `COc1ccc(OCCc2nnc(NC(C)=O)s2)cc1`, the figure is 20.9%; as for `CCN(CC)Cc1nc2c(o1)CN(S(=O)(=O)c1cccs1)C2`, 57.5%.
Then `N#Cc1cccc(C(=O)N2CC[C@H]3[C@H]2CCN3CC2CC2)c1`, with 12.4%.
As for `CC(=O)N1C[C@H](NC(=O)c2csc(C(C)C)c2)[C@@H](C(C)C)C1`, the figure is 51.1%.
Turning to `O=S(=O)(N1CCCC1)N1CCN(CC2CCCO2)CC1` (configuration not stated), the INHIBITION amounted to 33.4%.
In the case of `CCCN(Cc1ccc(S(=O)(=O)NC)cc1)Cc1ccccc1OC`, the INHIBITION came to 38.6%.
Take `CC(NC(=O)N1CCNC(=O)CC1)c1ccc(C(F)(F)F)cc1` (configuration not stated): the INHIBITION came to 48.2%.
Consider `Cc1ccc(-c2n[nH]cc2CNCC2CCN(CC(F)(F)F)C2)o1` (configuration not stated), for which the INHIBITION is given as 27.5%.
Then `COc1cccc(Nc2nc(C3CCNCC3)c3ccccn23)c1`, with 9.6%; and `CNC(=O)C1CN(c2ccnc(C)n2)CCN(C2CCOCC2)C1` (configuration not stated), with 23%; and `N#Cc1cnc(N2Cc3cnn(Cc4ccc(F)cc4)c3C2)nc1N`, with 61.2%.
As for `O=C(CN1CCCC(Cn2cncn2)C1)NCCC1=CCCCC1` (configuration not stated), the figure is 37.9%.
With `Cc1noc(C)c1CC(=O)N1CCCC(Cn2ccnc2C)C1` (configuration not stated), the INHIBITION is on record as 44.7%.
Consider `CN(C)c1ccc(C(=O)N2CCC(c3n[nH]c(C4CC4)n3)CC2)cc1`, for which the INHIBITION is reported as 2.97%.
Then `O=C(NCCc1ccn(-c2ccccc2)n1)N1CCC1`, with 26.9%; and `CC(Cn1ccnc1)NC(=O)N1CCN(Cc2ccncc2)CC1` (configuration not stated), with 13.03%; and `OC(COCc1cccs1)Cn1cc(Cl)cn1` (configuration not stated), with 75.2%.
As for `CC(=O)Nc1cccc(C(C)NCC2CCS(=O)(=O)CC2)c1` (configuration not stated), the figure is 25.8%; as for `CCNc1ncc(C(=O)NCCc2ccc(C)c(C)c2)cn1`, -4.21%; as for `O=C(C1CCOCC1)N1CCC(OCc2cccnc2)CC1`, 85.2%.
Consider `c1snnc1CN1C[C@H]2CCC[C@@H](CN3CCOCC3)[C@H]2C1`, for which the INHIBITION turned out to be -41.8%.
As for `N#Cc1ccccc1OCCN1CCN(C(=O)C2CCCC2)CC1`, the figure is 65.6%; as for `CNC(=O)CNC(=O)NCc1cc2c(s1)CCC(C)(C)C2`, 26.1%.
In the case of `CC(C)c1noc(CN(Cc2ccccc2)C2CC2)n1`, the INHIBITION turned out to be 54.5%.
Consider `CN1CC(C)(C)CN(C(=O)CCc2ccccc2)CC1=O`, for which the INHIBITION was determined as 24.5%.
As for `Cc1nc([C@@H]2C[C@@H]3CCN(C(=O)Cc4cccs4)C[C@H]3O2)no1`, the figure is 11.6%.
With `O=C(Nc1ccc(CCN2CCC(O)CC2)cc1)C1CCCCC1`, the INHIBITION is reported as 29.2%.
As to `CCCN1CCN(C(=O)c2ccc3ccccc3n2)[C@H]2CS(=O)(=O)C[C@H]21`, the INHIBITION amounted to -15.1%.
Consider `CCCn1nc2c(cc1=O)CN(Cc1nc(C)c3ccccc3n1)CC2`, for which the INHIBITION is on record as 34.6%.
Then `COc1cc(CN2CCCC2)ccc1OC12CCCN(CC1)C2` (configuration not stated), with -14.7%; and `Cc1ccn(-c2ccccc2NCc2scnc2C)n1`, with 58.3%; and `O=C(c1ccc(N2CCOCC2)nc1)N1CCCC(n2cccn2)C1` (configuration not stated), with 31.3%.
As for `Cc1noc(C)c1C(=O)N1CCC(c2cc3cnccc3[nH]2)CC1`, the figure is 13.335%; as for `CC(CC(=O)c1ccccc1)NC(=O)c1ccon1` (configuration not stated), 28.2%; as for `Cc1nn(C)c(C)c1NC(=O)c1cccc(CN2CCS(=O)(=O)CC2)c1`, 44.4%.
Consider `Cc1ccc(-n2cc(S(=O)(=O)Nc3cccc(C(=O)O)c3C)cn2)cc1`, for which the INHIBITION is 68%.
Regarding `CN1CCC(CNC(=O)NCc2ccc(F)cc2)CC1`, the INHIBITION worked out at -33%.
Then `CCN1CC2(CC1=O)CN(C(=O)NC(C)C)CCN(C(=O)NC(C)C)C2`, with 27.5%; and `Cc1cn2nc(N3CCCN(Cc4noc(C)n4)CC3)sc2n1`, with -9.14%.
Then `CCc1nc2n(n1)CC(NCc1nc(C)c(C)o1)CC2` (configuration not stated), with 46.6%; and `Cc1ccc(N2CCCN(C(=O)CCCn3ccnc3C)CC2)nn1`, with 7.18%; and `O=C(N[C@H]1CCCC[C@@H]1O)c1cccc(-c2nc3ccccc3[nH]2)c1`, with -13.2%.
Then `CN(C)C[C@]12COC[C@H]1CN(Cc1ccc3c(c1)OCO3)C2`, with 28.5%.
On to `O=C1CC2(CCN(c3nncs3)C2)CN1c1cccc(F)c1` (configuration not stated), for which the INHIBITION was determined as -6.3%.
